# The whole screen tested about 290,000 compounds, of which about 3,300 (1.1%) were called active. This is one part of a sample in which actives are shown more often than they occur. Values without a mark were called inactive. Rule as the data show it: active = binding response below about 67% or above about 130%; inconclusive = no clear call, values can overlap the other calls; inactive = in between.
# Molecular target: Mitogen-activated protein kinase kinase kinase 2 (Homo sapiens) (UniProt Q9Y2U5)
# Assay: wildtype MEKK2 PB1-MEK5 interaction, increase or decrease – biochemical, multiplex bead flow cytometry, Alexa488-MEK5, primary screen (AID 1531)
# Conditions: Alexa488-MEK5 binding to MEKK2 WT, at 10 µM, actives lie on both sides
row,Compound,binding response (% of control)
1,Cc1cccc(C(=O)N2CCN(S(=O)(=O)N3CCCCC3)CC2)c1,108%
2,CC(C)Oc1ccc(CN2CCC(n3nccc3NC(=O)c3cccnc3)CC2)cc1,142% (active)
3,COc1cccc(C2CC(c3ccccc3)=NN2S(=O)(=O)c2ccccc2)c1OC (stereo not given),20% [inhibitor] (active)
4,O=C1C(Cc2ccc(O)cc2)NC(=S)N1Cc1ccccc1 (stereo not given),97%
5,CCCCC1(C(=O)OCC)NC(c2ccc(O)cc2)C2C(=O)N(c3ccccc3)C(=O)C21 (stereo not given),99%
6,Cc1nc(/N=C(\N)NC(=O)NC2CCCCC2)nc2ccccc12,108%
7,COC(C[C@@H](O)C[C@H](O)[C@H](C)OCc1ccccc1)OC,92%
8,Cc1ccc(CN(CC(=O)NC2CCCCC2)C(=O)c2csnn2)cc1,104%
9,COc1cccc(CN(C)CC(=O)Nc2ccccc2C(=O)Nc2ccccc2)c1,88%
10,FC(F)(F)c1cccc(N/N=C/c2ccccc2)c1,143% (active)
11,O=C(O)C(c1ccccc1)N1C(=O)/C(=C\c2ccc(-c3cccc(Cl)c3)o2)SC1=S (stereo not given),85%
12,CC(C)OCCCNC(=O)C1CC(=O)N(C2CCCCCCC2)C1 (stereo not given),100%
13,CCN(CC)CCN(C(=O)c1ccc(S(=O)(=O)N2CCOCC2)cc1)c1nc2cc3c(cc2s1)OCCO3,115%
14,CCCCN1C(N)=NC[C@@H]1CC1CCCCC1,119%
15,COCCN1C=C2C(=O)C(C)(OC(=O)C3CCCC3)C(=O)C=C2C=C1c1ccsc1 (stereo not given),164% (active)
16,CC(=O)N1c2ccc(S(=O)(=O)N3CCC(C(=O)NCc4ccc(F)cc4)CC3)cc2CC1C (stereo not given),99%
17,CCC1CCCCN1CCCNC(=O)c1cc2c(Cl)nc3ccccc3c2s1 (stereo not given),173% (active)
18,CCC1=Nc2cc(C(=O)NCCN3CCCC3)ccc2Sc2ccc(C)cc21,155% (active)
19,C#CCOCCOCCOCCNc1nc(N2CCN(C(=O)C([C@@H](C)CC)n3cc(C(N)COC(=O)C(F)(F)F)nn3)CC2)nc(N2CCN(C(=O)[C@H](CCCCN)n3cc(C(N)CC(C)C)nn3)CC2)n1 (stereo not given in full),241% (active)
20,CCCCOc1ccc(C(=O)NCc2ccncc2)cc1,111%

row,Compound,binding response (% of control)
1,Cc1nn(CC(=O)NCCc2ccccc2)c(=O)c2cc3occc3n12,111%
2,O=C1/C(=C\c2cccnc2)CN(Cc2ccccc2)C/C1=C\c1cccnc1,119%
3,CCCNC(=O)NCc1ccc(N2CCCC2=O)cc1,98%
4,CC1(C)C=Cc2c(ccc3c2OC[C@@H](c2ccc(O)cc2O)C3)O1,107%
5,CCc1ccccc1NC(=O)c1ccc2snnc2c1,100%
6,Cc1snc(SCc2c(F)cccc2Cl)c1C#N,108%
7,CCOC(=O)C1CCN(C(=O)Cn2nc(C)c3c(C)n(-c4ccccc4)nc3c2=O)CC1,101%
8,Cc1ccc(-c2csc(NCCc3nc4cc(Cl)c(Cl)cc4n3CCOCCO)n2)cc1,105%
9,CC1CN(C(=O)CCC(=O)NCc2cccnc2)c2ccccc2O1 (stereo not given),103%
10,CCC1=Nc2cc(C(=O)NCCCN3CCOCC3)ccc2Sc2ccc(Br)cc21,108%
11,Cc1ccccc1NC(=O)NCC1CCN(Cc2cccc(Cl)c2)CC1,104%
12,CC(C)c1c(C(=O)N/N=C/c2ccccc2C(=O)O)nnn1-c1nonc1N,102%
13,CN1/C(=C\C(=O)c2cccnc2Cl)C(C)(C)c2ccccc21,95%
14,COc1ccc2nc(C)cc(Nc3cccc(C(=O)O)c3)c2c1,110%
15,O=C(Nc1cn(-c2ccccc2)nc1-c1ccccc1)c1ccccc1,96%
16,COc1ccc(S(=O)(=O)NCCc2c[nH]c3ccccc23)cc1OC,100%
17,Cn1c(C(=O)NCCCN2CCCCC2)cc2sccc21,138% (active)
18,CCOc1cc(C2C(C(=O)c3ccco3)=C(O)C(=O)N2Cc2ccccc2)ccc1O (stereo not given),93%
19,CN1CCN(c2ccc(S(=O)(=O)N3CCCCC3)cc2NC(=O)Cc2ccccc2F)CC1,106%
20,CC(C)(c1ccccc1)c1ccc(OCCN2CCCC2)cc1,119%

row,Compound,binding response (% of control)
1,CN(C)CCCN(C(=O)c1ccc(S(=O)(=O)N2CCCCCC2)cc1)c1nc2ccc(Br)cc2s1,237% (active)
2,CCn1c(=N)n(CC(=O)c2cccc(OC)c2)c2ccccc21,96%
3,COc1ccccc1C(=O)Nc1ccnn1C1CCN(Cc2cnn(C)c2)CC1,88%
4,CCOC(=O)C1Nc2ccc(C(F)(F)F)cc2C2C=CCC12 (stereo not given),98%
5,COc1ccc(CCNC(=O)c2cc3sccc3n2C)cc1OC,104%
6,COc1ccc(Oc2cn[nH]c2-c2ccc(OC)cc2O)cc1,98%
7,COc1ccc(-c2noc(C(C)NS(=O)(=O)c3ccc(NC(C)=O)cc3)n2)cc1 (stereo not given),95%
8,Nc1cc(N)nc(SCc2cccc(F)c2)n1,104%
9,Cc1cc(C)n(CC(O)COc2ccc(C(C)(C)C)cc2)n1 (stereo not given),107%
10,CCCCN(CC)C(=O)c1ccc2c(c1)OCO2,100%
11,CCCCCCCCCCOC(=O)Cn1c(COc2cccc(OC)c2)[n+](C)c2ccccc21,278% (active)
12,CCCOc1ccc(C(=O)NCCc2ccccc2)cc1,94%
13,CCc1cccc(CC)c1NC(=S)NCc1ccc2[nH]c(C)cc2c1,102%
14,COc1cc(C2C3=C(CCCC3=O)OC3=C2C(=O)CCC3)ccc1OCC(=O)Nc1ccccc1,96%
15,O=C(CCn1c(=O)[nH]c2ccccc2c1=O)NCCCN1CCN(c2cccc(Cl)c2)CC1,108%
16,Cc1ccc(S(=O)(=O)NC2CCCCCC2)cc1C(N)=O,99%
17,Cc1c(C(=O)N2CCN(c3ccc(F)cc3)CC2)oc2c1C(=O)CCC2,104%
18,O=C(C1CCC(=O)N(C2CC2)C1)N1CCN(c2ccc(Cl)cc2)CC1 (stereo not given),104%
19,CCc1ccc(-c2nn(-c3ccccc3)cc2CSC(=N)N)cc1,140% (active)
20,O=C(CCCn1c(=O)[nH]c2cc(Cl)ccc2c1=O)NCCN1CCN(c2ccccc2)CC1,97%
